Source: PubChem
DT40 TDP1 CPT: growth inhibition of DT40 Tdp1-/-;hTDP1 cells with camptothecin (screen for TDP1 inhibitors); AID 686979; chicken DT40 Tdp1-/-;hTDP1 cells + 20 nM CPT, ATP luminescence, 48 h; Potency, µM (titrated, usually from 46.2 µM), for the others: at the highest dose activity change, negative = growth inhibition, most hits filed as inhibitors; 420,000 compounds, 12% hits; also: % is scaled to controls: 0 for no effect and ±100 for the full control effect; nearly all actives have a fitted effect of over 55% in size
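Cell growth measured by CellTiter-Glo luminescence after a minimum 48 h, 37 C compound exposure with 20 nM CPT in Tdp1-knockout DT40 cells stably expressing hTDP1, seeded 400/well; qHTS titration format.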
TGFb SMAD3 inh: inhibitors of TGF-b signaling | HepG2 CAGA-GFP TGF-b/SMAD3 reporter, GFP fluorescence, 18 h; TGF-beta stimulated, 500 pg/mL final | AID 588855 | 410,000 compounds, 1.2% hits | Potency, µM (top dose mostly 46.1 µM), for the others: top-dose activity, negative = inhibition, usual class: inhibitors; also: % is scaled to controls: 0 for no effect and ±100 for the full control effect; nearly all actives have a fitted effect of over 65% in size
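HEPG2 CAGA-GFP reporter cells (1000/well, DMEM with 1% FBS) received compounds, then recombinant TGF-beta at 500 pg/mL final for 18 hours at 37 degrees C. Per-cell GFP summed per well was normalised to unstimulated and stimulated DMSO controls before curve fitting.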
DT40 TDP1 no CPT: qHTS for Inhibitors of human tyrosyl-DNA phosphodiesterase 1 (TDP1): qHTS in cells in absence of CPT | DT40 Tdp1-/- hTDP1 cells, no CPT, ATP luminescence, 48 h | Potency, µM (series often up to 46.2 µM), for inactives: top-dose activity change, negative = growth inhibition, usual class: inhibitors | 420,000 compounds, 15% hits | AID 686978, 2013; also: % is scaled to controls: 0 for no effect and ±100 for the full control effect; nearly all actives have a fitted effect of over 55% in size
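Luminescent ATP content (CellTiter-Glo) served as the growth readout. Knockout chicken DT40 cells expressing human TDP1 were exposed to compounds without camptothecin for a minimum 48 hr at 37 °C.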
ATXN2 expr inh: ATXN2 expression inhibition. AID 1745845. 360,000 compounds, 0.72% hits. HEK-293 ATXN2-luciferase reporter, luminescence, 24 h. Potency, µM (top dose mostly 57 µM), for inactives: top-dose activity change, negative = inhibition, actives largely listed as inhibitors; also: % is scaled to controls: 0 for no effect and ±100 for the full control effect; nearly all actives have a fitted effect of over 55% in size
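qHTS (up to 57 uM final) was run with 24 h compound exposure of reporter cells at 37 °C. Each well was multiplexed: SteadyGlo luminescence measured ATXN2-luciferase expression after a fluorogenic Gly-Phe-AFC viability readout (25 uM final).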
S2 tox: cell viability loss in ATXN counter-screen | 400,000 compounds, 0.49% hits | Potency, µM (doses to about 56.7 µM), actives largely listed as cytotoxic | S2 cells (HEK-293 line with an ATXN2-luciferase reporter) viability, CellTiter-Fluor protease fluorescence, 24 h; also: nearly all actives have a fitted effect of over 40% in size
HepG2 viability: kills HepG2 cells in TGF-b inhibitor counter-screen; AID 588856; HepG2 CAGA-GFP viability, ATP luminescence, 18 h; Potency, µM (series often up to 46.1 µM), inactives show top-dose activity change, negative = cytotoxicity, hits mostly cytotoxic; 410,000 compounds, 0.76% hits
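HepG2 CAGA-GFP cells (1000/well, DMEM with 1% FBS) received compound, then TGF-beta at 500 pg/mL final, and were incubated 18 hours at 37 degrees C. Viability was read by CellTiter-Glo luminescence. Media-only wells were set as complete cell-killing and DMSO as no toxicity.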
Numbers without * were called inactive; i = inactive; ? = inconclusive; / = not tested or not shown; [ ] = another dose, or the depositor's remark. The list is not random: actives were taken first. Their share in the collection is about 17%. Calls follow the shape of the dose curve; as a rule, active = well fitted curve in the direction sought with a large enough effect; inconclusive = small, poorly fitted or top-dose-only effect, or another doubt; inactive = no such curve, though single readings can be large; an effect the other way counts as inactive or inconclusive. Potency is read from the fitted curve at half-maximal effect.

SMILES | DT40 TDP1 CPT | TGFb SMAD3 inh | DT40 TDP1 no CPT | ATXN2 expr inh | S2 tox | HepG2 viability
C=Cc1ccc(Cn2c(C(=O)O)c(CNCCc3ccccc3)c3ccc(C)cc32)cc1 | ? | ? | ? | ? | 22µM* | -111%
CSc1ccc(/C=C/c2nc3ccccc3n2S(=O)(=O)c2ccc(Br)cc2)cc1 | 15µM* | ? | 10µM* | ? | i | -97%
COC(=O)CNC(=O)Cn1nc(C)c([N+](=O)[O-])c1C | 14% | -2% | 21% | / | i | -1%
CCOC(=O)c1sc(NC(=O)C(C)Sc2nnc(N)s2)nc1C (stereo not given) | 6% | 4% | 2% | / | i | 17%
CN(C)c1ccc(N/C(=N\S(=O)(=O)c2cccs2)c2ccccc2)cc1 | ? | -8% | 6.5µM* | / | i | -16%
CC(C)(C)C(=O)Nc1ccnn1C1CCN(C(=O)c2ccc(Cl)cc2F)CC1 | ? | -27% | ? | 6% | i | -17%
O=C1C(Nc2ccccc2)=C(N2CCCCC2)C(=O)c2ccccc21 | 18µM* | -3% | 9.2µM* | -11% | ? | -52%
CCN(CC)S(=O)(=O)c1ccc(Cl)c(C(=O)NCC2CCCO2)c1 (stereo not given) | 16% | -1% | -1% | 3% | i | 7%
CCOc1ccc(NC(=O)C(C)Sc2nnc3cc(C)c4ccccc4n23)cc1 (stereo not given) | ? | -23% | ? | / | / | 6%
Cc1cccc(C(=O)NCc2nc(-c3cccc(NC(=O)C4CCCN(C)C4)c3)oc2C)n1 (stereo not given) | 9%[9.04 µM] | / | ? | / | i | /
Cc1c(CC(=O)N[C@H](C(=O)O)C(C)C)c(=O)oc2cc3c(cc12)CCC(C)(C)O3 | ? | 4% | 23µM* | 9% | i | -1%
FC(F)(F)c1cccc(-n2cc(-c3ccccc3)c3c(N4CCCCC4)ncnc32)c1 | ? | -1% | 23µM* | / | / | -3%
COc1ccc2c(c1OC)C(=O)N1c3ccccc3C(=O)N(Cc3ccco3)C21 (stereo not given) | 10µM* | ? | 20µM* | / | / | -21%
CCc1nc2c(OCc3ccc(C(F)(F)F)cc3)cccn2c1N(C=O)Cc1ccc(OC)cc1 | 21µM* | ? | 16µM* | ? | ? | -28%
O=C(Nc1ccc(N2CCOCC2)c(Cl)c1)c1ccc(Br)o1 | ? | -1% | 11µM* | 48% | i | 5%
COCC(C)n1c(C)cc(C(=O)CSc2nnc(N)s2)c1C (stereo not given) | ? | 6% | ? | -23% | i | 0%
COc1cc(C2C(C(=O)Nc3ccccc3)=C(C)Nc3nc(SCC(=O)c4ccc(C)cc4)nn32)ccc1O (stereo not given) | 0% | 6% | -5% | 2% | i | 1%
Cc1ccc(NC(=O)C2CCCN(c3ncnc4c3nc3n4CCCCC3)C2)c(Br)c1 (stereo not given) | 5.8µM* | -4% | 4.1µM* | -4% | i | 0%
COc1ccccc1NC(=O)/C(C#N)=C/C=C/c1ccco1 | 1.3µM* | 2% | 1.2µM* | -14% | i | -4%
CO[C@H]1[C@H](NC(=O)c2ccncc2)c2ccccc2C12CCN(C(=O)c1ccoc1)CC2 | 17%[9.04 µM] | / | 4% | / | i | /
COc1ccc([C@@H]2CC=C(C(=O)O)[C@H](c3ccccc3F)N2S(=O)(=O)c2ccccc2C)cc1 | -5% | -10% | 6% | 5% | ? | 2%
CN(C(=O)CSc1nc2ccc(NC(=O)CCc3ccccc3)cc2s1)c1ccccc1 | 18µM* | ? | 15µM* | ? | ? | -8%
CCOc1cc(/C=N\NC(=O)CC(=O)NCCc2ccccc2)ccc1O | -5% | 1% | 0% | 15% | i | 3%
CC(C)(C)NC(=O)C[C@H]1C[C@H](C(=O)N2CCOCC2)[C@@]2(CCC3CCCC3)c3[nH]c4ccc(Cl)cc4c3CCN2C1=O | ? | ? | 16µM* | ? | ? | -28%
O=C(CSCc1c(Cl)cccc1Cl)Nc1ccc2c(c1)OCO2 | ? | -2% | 18µM* | 20% | i | -28%
SMILES | DT40 TDP1 CPT | TGFb SMAD3 inh | DT40 TDP1 no CPT | ATXN2 expr inh | S2 tox | HepG2 viability
COc1ccccc1C1CC(c2ccc(Cl)cc2)Nc2nc(N)nn21 (stereo not given) | 10µM* | -6% | 16µM* | -4% | i | -17%
Cc1nc(NC2CCCCC2)c2nnn(Cc3ccccc3Cl)c2n1 | ? | -10% | ? | 10% | i | -20%
O=C(Nc1cnn(Cc2ccc(Cl)cc2Cl)c1)c1noc2c1CCCC2 | ? | 16µM* | ? | -15% | ? | -2%
COc1cc(O)c(CCC(=O)c2ccc(OC)c(OC)c2)c(OC)c1 | 21µM* | 0% | ? | ? | ? | -27%
COc1ccc2c(c1)c(C(=O)N/N=C/c1ccc(Br)cc1)c(C)n2C | 10µM* | -29% | 10µM* | ? | ? | -13%
CCCCCCCCCCCCCCCCCCN(CCCCCCCCCCCCCCCCCC)c1ccc(C=O)cc1 | 9% | 1% | 1% | / | / | 4%
COc1nc(N/N=C/c2ccc(-c3ccccc3[N+](=O)[O-])o2)nc(N2CCOCC2)n1 | ? | 3% | ? | 10% | i | -13%
CC(C)CC(=O)N1CCN(C(=O)c2ccc(-c3ccccc3)cc2)CC1 | ? | ? | 23µM* | -21% | i | -40%
COCCNC(=O)c1cc2c(c(-c3cccc(-c4cccc(OC)c4)c3)n1)[C@H](CCO)N(S(=O)C(C)(C)C)C2 (stereo not given in full) | ? | -12% | ? | -7% | i | -2%
Cc1ccc(-c2csc(N(CCO)CCCn3c(C(F)(F)F)nc4ccccc43)n2)cc1 | 21µM* | ? | ? | ? | i | -25%
CCS(=O)(=O)NCCCCc1ccccc1 | 3% | 8% | -4% | 6% | i | 0%
Cc1ccc(NC(=O)N2CCCN(Cc3ccc(F)cc3)C2)cc1C | ? | -7% | ? | -25% | i | -90%
Cc1ccccc1C(=O)N1CC(=O)Nc2ccc(F)cc2C1c1ccccc1 (stereo not given) | 20% | 0% | 1% | -11% | ? | -14%
Cc1cccc2cc(C#N)c(NCCNS(=O)(=O)c3ccccc3)nc12 | 1% | 12% | 0% | -6% | / | -19%
C[C@H]1C(=O)N(C)CCN1Cc1cn(C)nc1-c1ccc(Oc2ccccc2)cc1 | ? | 3% | ? | -7%[11.3 µM] | i | -21%
O=C(NC1CCCC1)C(c1cccnc1)N(Cc1ccc(F)cc1)C(=O)c1csnn1 (stereo not given) | 6% | -23% | 0% | -8% | ? | -8%
